Compound activity from PubChem.
Most compounds without a hit are left out; they make up all but 0.51% or so of the library.
E coli growth-1: E. coli V3065 growth inhibition, primary screen, counter-screen for AddAB inhibitor project, absorbance, OD600; 18 h; inhibition, % at 11.9 µM; 330,000 compounds, 0.27% hits;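 active = inhibition above the campaign's mean inhibition across all tested compounds plus 3 SD, cut at about 9.9% in these data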;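 also: uninfected addAB+ strain grown without phage in ampicillin broth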
AddAB inh: growth inhibition of E. coli expressing H. pylori AddAB, primary screen, AddAB inhibitor project, absorbance | inhibition, % at 11.9 µM | 330,000 compounds, 0.29% hits; in the data active = inhibition above about 12%
pCIP destab: p/CIP-EGFP fusion destabilizers, primary screen, fluorescence, F442A cells; 16 h; Q05BA5; decrease of EGFP signal, % at 10 µM; 290,000 compounds, 0.01% hits;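 active = EGFP signal decrease of at least 30% at 10 µM or well 3 SD below plate mean, unless failing retest; inactive = the rest, including hits failing retest or dose response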
Target sequence (Q05BA5 1-1403): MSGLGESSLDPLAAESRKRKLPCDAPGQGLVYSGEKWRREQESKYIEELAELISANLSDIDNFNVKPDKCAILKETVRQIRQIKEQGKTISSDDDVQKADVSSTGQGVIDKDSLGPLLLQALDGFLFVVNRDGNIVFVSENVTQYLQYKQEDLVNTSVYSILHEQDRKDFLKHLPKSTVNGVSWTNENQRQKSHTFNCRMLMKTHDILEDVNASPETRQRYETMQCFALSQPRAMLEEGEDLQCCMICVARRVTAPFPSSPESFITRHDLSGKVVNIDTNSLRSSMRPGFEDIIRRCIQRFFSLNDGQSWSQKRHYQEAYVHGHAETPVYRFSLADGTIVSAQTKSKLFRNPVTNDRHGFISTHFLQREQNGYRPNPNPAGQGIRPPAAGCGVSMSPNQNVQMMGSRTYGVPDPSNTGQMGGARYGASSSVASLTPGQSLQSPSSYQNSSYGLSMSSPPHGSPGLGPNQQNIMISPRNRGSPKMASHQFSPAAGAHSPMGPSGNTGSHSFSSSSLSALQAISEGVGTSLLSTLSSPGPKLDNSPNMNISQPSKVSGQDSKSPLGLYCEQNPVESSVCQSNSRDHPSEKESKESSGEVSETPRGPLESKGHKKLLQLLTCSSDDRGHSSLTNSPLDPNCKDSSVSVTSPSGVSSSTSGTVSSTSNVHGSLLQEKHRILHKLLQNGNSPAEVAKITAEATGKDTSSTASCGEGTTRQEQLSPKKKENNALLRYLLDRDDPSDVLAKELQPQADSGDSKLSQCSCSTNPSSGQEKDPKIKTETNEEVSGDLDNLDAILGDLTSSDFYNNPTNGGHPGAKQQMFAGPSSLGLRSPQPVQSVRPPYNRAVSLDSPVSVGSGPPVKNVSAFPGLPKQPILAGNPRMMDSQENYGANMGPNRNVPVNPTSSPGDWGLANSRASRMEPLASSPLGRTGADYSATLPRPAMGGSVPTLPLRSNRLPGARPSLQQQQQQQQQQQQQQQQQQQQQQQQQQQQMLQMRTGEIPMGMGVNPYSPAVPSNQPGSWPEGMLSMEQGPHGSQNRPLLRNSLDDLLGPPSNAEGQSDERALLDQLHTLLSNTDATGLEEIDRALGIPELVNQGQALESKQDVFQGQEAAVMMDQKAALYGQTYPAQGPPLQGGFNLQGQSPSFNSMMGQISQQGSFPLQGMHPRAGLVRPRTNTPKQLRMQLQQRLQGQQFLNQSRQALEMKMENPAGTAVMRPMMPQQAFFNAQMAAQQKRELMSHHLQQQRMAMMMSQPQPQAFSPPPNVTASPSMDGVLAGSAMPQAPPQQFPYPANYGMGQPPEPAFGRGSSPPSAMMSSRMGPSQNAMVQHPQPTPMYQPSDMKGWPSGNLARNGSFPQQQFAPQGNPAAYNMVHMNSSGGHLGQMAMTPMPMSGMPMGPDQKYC
E coli growth-2: E. coli growth inhibition, primary screen, OD600. Escherichia coli growth, 23 h; stronger effect = lower value. 330,000 compounds, 0.21% hits. OD600 absorbance (test concentration not listed);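 active = OD600 absorbance below the run mean of sample wells minus 3.6 SD, in any replicate, cut at about 0.56 in these data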
phage Ecoli inh: growth loss of phage-infected E. coli, primary screen, RecBCD inhibitor project, absorbance, with phage, HTS. 360,000 compounds, 0.26% hits. AID 651602, 2012. inhibition, % at 11.9 µM; in the data active = inhibition above about 11%
Tat transport: E. coli Tat export inhibitors, primary screen, MC4100, TorA-mCherry reporter, fluorescence, single point; inhibition, % at 10 µM; 340,000 compounds, 0.036% hits;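 active = mean replicate inhibition at least 50% and at least half of replicates individually reaching 50%; inconclusive = only one of the two criteria met; inactive = neither criterion met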;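 also: exported cargo escapes ClpAP degradation while cytoplasmic cargo is degraded and loses fluorescence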
A number is an active result; n = inactive; u = inconclusive; x = no result given.

SMILES | E coli growth-1 | AddAB inh | pCIP destab | E coli growth-2 | phage Ecoli inh | Tat transport
COC(=O)c1ccc(NS(=O)(=O)c2c(C)nc3sccn3c2=O)cc1 | x | x | x | x | n | x
O=C1C=C(O)C(n2cncn2)C(c2ccc3c(c2)OCO3)C1 (stereo unspecified) | n | n | n | n | n | n
O=C(Nc1ccc([N+](=O)[O-])cc1Cl)c1cc(Cl)ccc1O | n | n | x | 0.45 | n | n
Cc1cccc(CCNC(=O)C2CC(O)CN2C(=O)Nc2ccccc2)c1 (stereo unspecified) | x | x | x | x | n | x
Cc1ccc2nc(SCC(=O)Nc3ccc4c(c3)OCCO4)[nH]c2c1 | n | n | n | n | n | n
COc1ccc(NC(=O)CC2C(=O)N(c3cccc(C)c3)C(=O)N2C2CCCCC2)cc1 (stereo unspecified) | n | n | n | n | n | n
CCCCCCCN(c1ccccc1)[C@@H]1C[C@H]2CCCC(=O)N3CC[C@@H](C1)[C@@H]23 | x | x | x | x | n | 50.8
COc1ccc(-c2sc3ccccc3c2-c2ccc(OCCN(C)C)cc2)cc1 | n | n | x | 0.47 | n | n
CC(=O)CCN1CCSCCS1(=O)=O | x | x | x | x | n | x
CCCC[n+]1ccn(-c2nc3ccccc3nc2[N-]S(=O)(=O)c2ccccc2)c1 | n | n | n | n | n | n
N=C(N)c1ccc(/C=C/c2ccc(C(=N)N)cc2O)cc1 | n | n | n | n | n | 76
COc1ccc(C(=O)NC(=S)NNC(=O)c2ccccc2C)cc1 | n | n | x | n | n | n
Cc1cccnc1Nc1nc(-c2ccccn2)cs1 | n | n | n | 0.5 | n | n
CC(C)Cc1nnc(NC(=O)CCN2C(=O)c3ccccc3C2=O)s1 | 27.0 | 67.9 | n | n | n | n
CCCCNC(=S)Nc1ccc([N+](=O)[O-])cc1 | n | n | n | 0.52 | n | n
O=C(CC(=O)c1cc(Cl)ccc1O)c1ccccc1 | n | n | n | 0.476 | n | n
Cc1ccc(C(=O)N/C(=C\c2ccc(-c3ccc(Br)cc3)o2)C(=O)NCCCN(C)C)cc1 | n | n | n | 0.499 | n | n
O=S(=O)(c1ccc2c(c1)C(=NO)c1cc(S(=O)(=O)N3CCCCC3)ccc1-2)N1CCCCC1 | n | n | 60 | n | n | n
Cc1ccc(-n2[nH]c(C)c(C=Nc3ccc(S(=O)(=O)Nc4nccs4)cc3)c2=O)cc1C | n | n | n | n | n | n
Cc1cnc(CNC(=O)c2ccc3oc(C(C)C)nc3c2)[nH]1 | n | n | n | n | n | n
O=C(CSc1nc2ccccc2[nH]1)Nc1ccc2c(c1)OCCO2 | 10 | n | n | n | n | n
Cc1noc(NS(=O)(=O)c2ccc(N/C=C/C(=O)c3ccc(F)cc3)cc2)c1C | n | n | n | n | n | n
COc1ccc2[nH]c(C)c(CCN3C(=O)OC(C)(C)C3(C)O)c2c1 (stereo unspecified) | n | n | n | 0.63 | n | n
CCn1cc(C(=O)NCC2CCCO2)c(=O)c2cc(F)c(N3CCN(C)CC3)cc21 (stereo unspecified) | n | n | n | n | n | n
CN(C)c1ccc(/C=C/c2cccc[n+]2[O-])cc1 | n | n | n | x | n | n
SMILES | E coli growth-1 | AddAB inh | pCIP destab | E coli growth-2 | phage Ecoli inh | Tat transport
CCN(c1cccc(C)c1)S(=O)(=O)c1cccc2nsnc12 | n | n | n | n | n | n
CCC(C)c1ccc(C(C)NC(=S)NC2CCCCC2)cc1 (stereo unspecified) | 10.5 | n | n | x | n | n
Cc1cc(C(=O)NN=Cc2cccc([N+](=O)[O-])c2)c(C)n1-c1ccccc1 | x | x | x | n | x | x
COc1ccc(C(=O)NC(=S)NNC(=O)c2ccco2)cc1 | n | n | n | n | n | n
CCCCN(C)CCn1c(=S)[nH]c2ncccc2c1=O | n | n | n | n | n | 51.4
Cc1ccc(-n2[nH]c(C)c(C=Nc3ccc(S(=O)(=O)Nc4nccs4)cc3)c2=O)c(C)c1 | n | 13 | n | n | x | x
CCc1nc2nc(C)c(NS(=O)(=O)c3ccc(Cl)s3)c(=O)n2[nH]1 | n | n | n | n | n | u
COc1ccc(Br)cc1CSC(=N)N | n | n | n | n | n | n
CC(CCc1ccccc1)NC(=O)C(Cc1ccccc1)NC(N)=O (stereo unspecified) | n | n | n | 0.53 | n | n
CCn1cc(C(=O)O)c(=O)c2cc(F)c(NN=Cc3ccccc3)cc21 | x | x | x | n | x | x
O=C(Nc1ccc(Cl)cc1)Nc1ccc2c(c1)N1CCN=C1S2 | n | n | n | 0.497 | n | n
CC(C)n1ncc2c(C(=O)N3CCN(Cc4ccc(Br)s4)CC3)cc(C3CC3)nc21 | n | n | x | n | n | 52.7
COc1ccc(C(NC(C)=O)c2cc(Cl)c3cccnc3c2O)cc1OC (stereo unspecified) | n | n | n | x | n | n
COc1ccc(C(=O)NC(=S)NNC(=O)c2cnccn2)cc1 | n | n | n | 0.43 | n | n
Cc1cccnc1NC(=O)C1CCN(S(=O)(=O)c2c(C)noc2/C=C/c2ccco2)CC1 | n | n | n | n | n | n
NC(=NOC(=O)c1ccc(Cl)cc1)c1ncc([N+](=O)[O-])s1 | x | x | x | 0.46 | x | x
CO[C@@]12[C@@H]3N[C@@H]3CN1C1=C(C(=O)C(N)=C(C)C1=O)[C@@H]2COC(N)=O | x | x | x | x | n | 67
CN(C)c1ccc(/C=C/c2ccc3c4ccccc4ccc3[n+]2-c2ccccc2)cc1 | x | x | n | 0.241 | 17.5 | n
COc1ccccc1NC(=O)COc1ccc(C(=O)NCC2CCCO2)cc1OC (stereo unspecified) | n | n | x | n | n | n
Fc1cccc(NC(=S)Nc2ccc(Br)cc2)c1 | n | n | n | 0.486 | n | n
CCSc1nnc(NC(=O)c2ccccn2)s1 | 11 | n | n | n | n | n
O=C1C=C(Nc2ccccc2O)c2ccccc2C1=O | n | n | n | 0.478 | n | n
O=C(ON=C1CCCc2ccccc21)c1cccs1 | x | x | x | n | x | x
Cc1cc(C)nc(SCC(=O)NN=C/C=C/c2ccccc2)n1 | x | x | x | n | x | x
O=C(COc1ccc(Cl)cc1)Nc1ncc([N+](=O)[O-])s1 | x | x | n | n | n | n
SMILES | E coli growth-1 | AddAB inh | pCIP destab | E coli growth-2 | phage Ecoli inh | Tat transport
CC(C)NC(=O)N1CC(c2ccccc2)C(c2ccc(Cl)cc2)=N1 (stereo unspecified) | n | n | n | n | n | n
O=C(CCc1ccccc1O)NC1CCCc2ccccc21 (stereo unspecified) | n | n | n | n | n | n
Cc1ccc(S(=O)(=O)N2CCC(C(=O)NNC(=O)c3ccccc3O)CC2)cc1 | n | n | x | n | n | n
C=CC[n+]1ccc(/C=C2\C=Cc3cc(C)ccc3N2CC)c2ccccc21 | x | x | n | 0.44 | x | n
COCCN=c1scc(-c2cccs2)n1N=C(C)c1ccco1 | x | x | x | n | x | x
Brc1ccc(NN=C(N=Nc2nn[nH]n2)c2ccccc2)cc1 | x | x | x | n | x | x
Cc1cc(C(=O)N/N=C/c2ccc(O)c(O)c2O)c(C)n1-c1ccccc1 | x | x | n | x | 20.4 | n
CCOc1ccc(/C=N/n2c(SC)nnc(C(C)(C)C)c2=O)cc1 | n | n | n | x | n | n
O=C(Nc1nc2ccccc2s1)C1c2ccccc2Oc2ccccc21 | n | n | n | x | n | n
